# Measurements as given in the supplement of paper PMC10849652.
# About 8,800 targets were measured; listed, in parts, are those with a hit and a random draw of the rest. About 0.5% of all pairs of compound and target were hits.
# Compound: CC1=C(C=C(C=C1)NC(=O)C2=CC(=CC=C2)N(C)C)NC(=O)C3=CC=C(C=C3)O
# Assay: log2 fold change, soluble protein after heating vs DMSO (PISA); higher = thermal stabilisation; K562 lysate, 10 uM; active = over 0.2 and 3.5 SD of the protein, either way, in both replicates (recomputed)
# Outline: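 The values are log-two fold changes in thermal stability compared with solvent controls and come from duplicates. They were obtained by TMTpro 16plex LC-MS/MS, with channel sums equalised, on the supernatant after 21,000xg for 90 min. That supernatant came from crude K562 extract at 1 mg/mL protein treated with 10 μM compound for 30 min, heated for 3 min across 48°C-58°C, pooled and brought to 0.5% NP-40 at 4°C.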
# Chain of UniProt Q96EM0 (Q96EM0 whole entry, looked up): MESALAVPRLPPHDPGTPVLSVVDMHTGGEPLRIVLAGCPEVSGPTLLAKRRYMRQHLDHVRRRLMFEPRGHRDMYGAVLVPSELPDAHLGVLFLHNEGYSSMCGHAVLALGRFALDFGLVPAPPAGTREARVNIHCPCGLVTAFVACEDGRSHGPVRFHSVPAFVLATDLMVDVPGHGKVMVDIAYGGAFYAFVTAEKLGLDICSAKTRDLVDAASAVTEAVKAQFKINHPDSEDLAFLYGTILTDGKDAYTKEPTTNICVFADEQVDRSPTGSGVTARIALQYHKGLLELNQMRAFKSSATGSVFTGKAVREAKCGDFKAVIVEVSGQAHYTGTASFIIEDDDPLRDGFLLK
# Chain of UniProt Q9Y6R4 (Q9Y6R4 whole entry, looked up): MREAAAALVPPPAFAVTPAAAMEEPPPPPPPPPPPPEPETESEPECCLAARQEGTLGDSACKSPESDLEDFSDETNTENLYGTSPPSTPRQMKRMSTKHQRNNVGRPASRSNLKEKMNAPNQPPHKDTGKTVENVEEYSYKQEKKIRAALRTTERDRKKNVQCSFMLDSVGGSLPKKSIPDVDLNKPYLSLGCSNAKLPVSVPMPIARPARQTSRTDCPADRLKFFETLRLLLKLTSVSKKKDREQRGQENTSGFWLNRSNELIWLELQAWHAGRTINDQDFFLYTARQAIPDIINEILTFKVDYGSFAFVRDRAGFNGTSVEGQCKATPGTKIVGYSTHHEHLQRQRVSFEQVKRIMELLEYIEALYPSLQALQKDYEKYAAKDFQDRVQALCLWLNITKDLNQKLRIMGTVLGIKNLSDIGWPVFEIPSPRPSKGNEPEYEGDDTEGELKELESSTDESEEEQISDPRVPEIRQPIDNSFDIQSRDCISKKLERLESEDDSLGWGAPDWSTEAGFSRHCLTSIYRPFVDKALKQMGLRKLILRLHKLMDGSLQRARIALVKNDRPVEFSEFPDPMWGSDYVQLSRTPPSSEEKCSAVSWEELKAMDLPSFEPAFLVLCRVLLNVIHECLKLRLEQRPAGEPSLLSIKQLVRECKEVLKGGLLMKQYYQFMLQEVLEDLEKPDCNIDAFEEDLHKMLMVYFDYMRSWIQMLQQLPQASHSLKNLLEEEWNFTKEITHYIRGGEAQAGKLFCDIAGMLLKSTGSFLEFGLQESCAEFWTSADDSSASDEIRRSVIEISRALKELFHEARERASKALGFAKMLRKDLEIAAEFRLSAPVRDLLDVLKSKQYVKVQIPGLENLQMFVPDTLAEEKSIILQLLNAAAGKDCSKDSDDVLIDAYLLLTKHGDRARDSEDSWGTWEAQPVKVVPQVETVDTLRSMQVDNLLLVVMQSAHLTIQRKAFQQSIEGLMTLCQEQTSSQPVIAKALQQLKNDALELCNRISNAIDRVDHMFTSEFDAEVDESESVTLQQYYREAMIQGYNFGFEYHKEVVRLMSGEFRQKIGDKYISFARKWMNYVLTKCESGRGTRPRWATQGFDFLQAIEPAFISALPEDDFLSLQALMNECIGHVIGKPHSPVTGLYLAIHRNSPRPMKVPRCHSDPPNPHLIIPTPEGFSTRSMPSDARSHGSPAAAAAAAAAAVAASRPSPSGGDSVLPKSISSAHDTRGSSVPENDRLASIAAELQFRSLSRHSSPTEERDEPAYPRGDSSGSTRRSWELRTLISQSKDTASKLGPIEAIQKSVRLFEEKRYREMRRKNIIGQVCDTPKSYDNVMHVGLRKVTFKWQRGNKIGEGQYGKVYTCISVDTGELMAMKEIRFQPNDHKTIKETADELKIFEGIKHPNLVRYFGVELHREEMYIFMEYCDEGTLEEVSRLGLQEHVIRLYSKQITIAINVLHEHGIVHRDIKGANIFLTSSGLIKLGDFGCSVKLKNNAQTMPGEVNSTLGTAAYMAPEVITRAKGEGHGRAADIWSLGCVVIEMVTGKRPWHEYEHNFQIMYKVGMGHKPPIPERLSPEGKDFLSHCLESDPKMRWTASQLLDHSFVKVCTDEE
# Chain of UniProt Q15013 (Q15013 whole entry, looked up): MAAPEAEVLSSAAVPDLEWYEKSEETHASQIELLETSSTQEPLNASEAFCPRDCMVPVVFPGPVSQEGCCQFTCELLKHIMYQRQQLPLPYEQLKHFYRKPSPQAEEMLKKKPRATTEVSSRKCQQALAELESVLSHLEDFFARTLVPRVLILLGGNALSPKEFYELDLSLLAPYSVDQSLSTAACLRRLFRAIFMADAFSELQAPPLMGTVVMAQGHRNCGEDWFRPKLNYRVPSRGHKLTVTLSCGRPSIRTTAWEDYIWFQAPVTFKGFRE
# Chain of UniProt P49917 (P49917 whole entry, looked up): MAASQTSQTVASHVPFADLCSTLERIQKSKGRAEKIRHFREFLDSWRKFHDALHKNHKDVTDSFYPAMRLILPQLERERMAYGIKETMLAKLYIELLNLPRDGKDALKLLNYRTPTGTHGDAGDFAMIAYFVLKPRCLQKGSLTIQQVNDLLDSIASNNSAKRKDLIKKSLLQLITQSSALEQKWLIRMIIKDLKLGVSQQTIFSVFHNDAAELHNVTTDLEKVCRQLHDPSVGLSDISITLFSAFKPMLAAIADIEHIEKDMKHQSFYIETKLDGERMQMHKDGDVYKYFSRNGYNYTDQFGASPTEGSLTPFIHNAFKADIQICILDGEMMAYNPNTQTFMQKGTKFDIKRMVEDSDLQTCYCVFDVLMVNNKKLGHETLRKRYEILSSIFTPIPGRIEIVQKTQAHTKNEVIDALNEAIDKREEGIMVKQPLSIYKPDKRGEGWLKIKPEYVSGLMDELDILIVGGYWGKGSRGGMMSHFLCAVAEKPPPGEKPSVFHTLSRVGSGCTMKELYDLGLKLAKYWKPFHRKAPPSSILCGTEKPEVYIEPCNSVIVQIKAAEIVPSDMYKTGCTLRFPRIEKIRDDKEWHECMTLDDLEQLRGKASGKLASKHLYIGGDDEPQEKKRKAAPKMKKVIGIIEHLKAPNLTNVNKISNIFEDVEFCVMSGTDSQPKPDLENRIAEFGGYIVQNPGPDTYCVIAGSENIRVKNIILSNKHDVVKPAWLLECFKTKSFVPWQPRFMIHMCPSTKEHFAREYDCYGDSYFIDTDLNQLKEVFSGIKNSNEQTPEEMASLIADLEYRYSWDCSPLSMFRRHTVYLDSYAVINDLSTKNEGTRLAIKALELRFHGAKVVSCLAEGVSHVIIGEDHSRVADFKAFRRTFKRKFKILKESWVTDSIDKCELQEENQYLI
# Chain of UniProt Q8IYU8 (Q8IYU8 whole entry, looked up): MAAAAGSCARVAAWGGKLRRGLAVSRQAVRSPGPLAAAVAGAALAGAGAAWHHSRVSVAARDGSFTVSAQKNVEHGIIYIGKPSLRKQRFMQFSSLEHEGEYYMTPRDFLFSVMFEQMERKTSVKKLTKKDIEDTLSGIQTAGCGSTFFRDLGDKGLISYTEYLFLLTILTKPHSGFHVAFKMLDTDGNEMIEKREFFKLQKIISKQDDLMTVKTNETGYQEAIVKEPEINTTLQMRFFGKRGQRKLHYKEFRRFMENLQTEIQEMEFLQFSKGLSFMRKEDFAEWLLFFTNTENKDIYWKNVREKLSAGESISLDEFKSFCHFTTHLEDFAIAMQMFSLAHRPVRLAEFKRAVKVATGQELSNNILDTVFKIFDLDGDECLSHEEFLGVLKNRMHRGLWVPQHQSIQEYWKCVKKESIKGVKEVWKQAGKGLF
# Chain of UniProt P49137 (P49137 whole entry, looked up): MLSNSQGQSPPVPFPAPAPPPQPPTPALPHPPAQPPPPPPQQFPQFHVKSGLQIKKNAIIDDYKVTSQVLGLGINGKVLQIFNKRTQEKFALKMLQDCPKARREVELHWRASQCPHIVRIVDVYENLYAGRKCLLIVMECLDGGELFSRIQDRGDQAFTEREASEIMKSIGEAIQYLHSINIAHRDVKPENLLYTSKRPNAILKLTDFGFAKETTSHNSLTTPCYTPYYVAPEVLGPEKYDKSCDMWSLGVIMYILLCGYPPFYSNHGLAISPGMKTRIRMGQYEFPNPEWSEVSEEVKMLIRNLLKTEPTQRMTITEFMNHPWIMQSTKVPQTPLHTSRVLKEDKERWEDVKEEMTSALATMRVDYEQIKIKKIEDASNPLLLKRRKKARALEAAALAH
# Chain of UniProt Q9BW19 (Q9BW19 whole entry, looked up): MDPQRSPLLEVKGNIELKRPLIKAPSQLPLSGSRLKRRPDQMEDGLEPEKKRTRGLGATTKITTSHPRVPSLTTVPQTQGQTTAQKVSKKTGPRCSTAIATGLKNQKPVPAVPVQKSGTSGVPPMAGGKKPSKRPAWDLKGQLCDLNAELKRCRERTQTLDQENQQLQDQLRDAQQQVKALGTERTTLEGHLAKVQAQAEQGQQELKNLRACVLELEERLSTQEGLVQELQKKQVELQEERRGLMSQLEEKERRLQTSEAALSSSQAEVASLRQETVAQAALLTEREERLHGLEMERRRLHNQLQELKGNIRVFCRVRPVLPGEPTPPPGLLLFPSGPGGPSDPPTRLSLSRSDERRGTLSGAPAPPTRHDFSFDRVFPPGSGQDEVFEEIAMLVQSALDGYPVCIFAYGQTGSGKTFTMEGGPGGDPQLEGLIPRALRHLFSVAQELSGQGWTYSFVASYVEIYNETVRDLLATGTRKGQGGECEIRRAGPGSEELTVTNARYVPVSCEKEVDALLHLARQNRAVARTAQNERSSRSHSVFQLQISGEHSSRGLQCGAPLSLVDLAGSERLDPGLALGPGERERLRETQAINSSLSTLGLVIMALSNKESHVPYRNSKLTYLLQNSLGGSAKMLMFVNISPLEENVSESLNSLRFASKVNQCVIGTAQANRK
# Chain of UniProt Q02750 (Q02750 whole entry, looked up): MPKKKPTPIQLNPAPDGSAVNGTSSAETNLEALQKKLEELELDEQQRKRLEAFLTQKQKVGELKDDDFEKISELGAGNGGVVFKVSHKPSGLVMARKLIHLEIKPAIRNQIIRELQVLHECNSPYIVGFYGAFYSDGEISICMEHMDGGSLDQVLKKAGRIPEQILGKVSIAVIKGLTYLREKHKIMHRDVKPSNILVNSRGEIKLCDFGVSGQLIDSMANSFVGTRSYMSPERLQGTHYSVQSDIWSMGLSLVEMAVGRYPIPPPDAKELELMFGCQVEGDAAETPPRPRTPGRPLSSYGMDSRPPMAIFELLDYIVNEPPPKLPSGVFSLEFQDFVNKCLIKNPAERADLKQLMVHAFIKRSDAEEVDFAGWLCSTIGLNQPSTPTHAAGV
row,Target,log2 fold change
1,MARK2 (UniProt E9PC69),0.045 (inactive)
2,MICU1 isoform 3 (UniProt Q9BPX6),0.038 (inactive)
3,MED12 isoform 2 (UniProt Q93074),0.037 (inactive)
4,LYAR (UniProt Q9NX58),0.015 (inactive)
5,MLH1 (UniProt P40692),-0.006 (inactive)
6,MIPEP (UniProt Q99797),0.044 (inactive)
7,MAD2L1BP isoform 3 (UniProt Q15013),-0.011 (inactive)
8,LIG4 (UniProt P49917),0.015 (inactive)
9,MCUB (UniProt Q9NWR8),0.04 (inactive)
10,MOCS1 isoform 8 (UniProt Q9NZB8),-0.026 (inactive)
11,MAP3K4 (UniProt Q9Y6R4),-0.001 (inactive)
12,MAPKAPK2 (UniProt P49137),0.026 (inactive)
13,MAPK9 (UniProt P45984),-0.029 (inactive)
14,MCMBP isoform 2 (UniProt Q9BTE3),0.12 (inactive)
15,MRPL15 (UniProt Q9P015),0.009 (inactive)
16,MRPL10 isoform 2 (UniProt Q7Z7H8),0.053 (inactive)
17,MORC3 (UniProt Q14149),0.021 (inactive)
18,LRRC40 (UniProt Q9H9A6),0.01 (inactive)
19,LARP4B (UniProt Q92615),0.037 (inactive)
20,MAP1S (UniProt Q66K74),0.025 (inactive)

row,Target,log2 fold change
1,LTN1 isoform 3 (UniProt O94822),0.075 (inactive)
2,MCCC1 (UniProt Q96RQ3),-0.004 (inactive)
3,MAP2K1 (UniProt Q02750),-0.012 (inactive)
4,MORC2 (UniProt Q9Y6X9),0.072 (inactive)
5,KNSTRN (UniProt Q9Y448),0 (inactive)
6,MORF4L1 isoform 2 (UniProt Q9UBU8),0.003 (inactive)
7,KIF2C (UniProt Q99661),0.039 (inactive)
8,MRPL30 isoform 2 (UniProt Q8TCC3),-0.006 (inactive)
9,L3HYPDH (UniProt Q96EM0),0.018 (inactive)
10,MED16 (UniProt Q9Y2X0),-0.018 (inactive)
11,KIFC1 (UniProt Q9BW19),0.011 (inactive)
12,MGAT5 (UniProt Q09328),-0.004 (inactive)
13,MICU2 (UniProt Q8IYU8),-0.018 (inactive)
14,MAPKAPK3 (UniProt Q16644),0.029 (inactive)
15,KIF4A (UniProt O95239),0.056 (inactive)
16,MAP11 (UniProt Q8WVR3),-0.031 (inactive)
17,KLC2 (UniProt Q9H0B6),0.016 (inactive)
18,MAP2K5 (UniProt Q13163),0.052 (inactive)
19,METTL7A (UniProt Q9H8H3),-0.033 (inactive)
